The results in this text go back to PubChem BioAssay (NCATS).

The structures appear in SMILES notation. Results filed as inconclusive are left out. A call without a number means that no potency is given here. Calls of active or inactive are those of the source. The call rests on the fitted dose curve.
Potency means the concentration at half of the fitted maximal effect.

The first assay in a line: Primary qHTS for Huh7 cytotoxicity: counterscreen for inhibitors of MERS-S pseudotyped particle cell entry (AID 1479147). As to conditions: cell viability read-out; series mostly up to 57.1 µM; activity change, negative = cytotoxicity: at the top concentration. (Quantitative high-throughput screening tests each substance at several concentrations.)
As for `Nc1ccccc1C(=O)OCC(O)CO` (centres undefined), the result was inactive.

On to `CCOC(=O)C1(c2ccccc2)CCN(CCc2ccc(N)cc2)CC1`, for which the “activity change, negative = cytotoxicity” value was -4.75% (inactive).

On to `CCC(=O)C(CCN(C)C)(c1ccccc1)c1ccccc1`, for which the “activity change, negative = cytotoxicity” value is 1.24% (inactive).

For the molecule `COc1ccc(CN2CCNCC2)c(OC)c1OC`, the “activity change, negative = cytotoxicity” value is -2.48% (inactive).

As for `CC1COC2(c3ccccc3Cl)c3cc(Cl)ccc3NC(=O)CN12` (centres undefined), the outcome was inactive.

For `C=CC[C@]1(O)CC[C@H]2[C@@H]3CCC4=CC(=O)CCC4=C3C=C[C@@]21C`, the result was inactive.

With `Cc1ccc([N+](=O)[O-])[c]2c1[O][Hg]2`, the Potency was 2240 nM (active).

As for `O=C(N[C@H]1N=C(c2ccccc2F)c2cccc3c2N(CC3)C1=O)c1cc2ccccc2[nH]1`, the result was inactive.

`CN(C)C(=S)SSC(=S)N(C)C`: the Potency was 891 nM (active).

Consider `COP(=S)(OC)Oc1ccc(S(N)(=O)=O)cc1`, for which the result was inactive.

As for `Cc1nnc2n1-c1sc(CCC(=O)N3CCOCC3)cc1C(c1ccccc1Cl)=NC2`, the result was inactive.

As to `CC(Cc1ccccc1)NCCCCl` (centres undefined), the outcome was inactive.

For the molecule `CCOC(=O)c1ncn2c1CN(C)C(=O)c1c(I)cccc1-2`, the result was inactive.

As for `CCCC[N+]1(C)[C@@H]2CC(OC(=O)[C@H](CO)c3ccccc3)C[C@H]1[C@@H]1O[C@@H]12` (some centres undefined), the result was inactive.

With `O=C(CCCN1CCC(n2c(=O)[nH]c3ccccc32)CC1)c1ccc(F)cc1`, the “activity change, negative = cytotoxicity” value was 1.84% (inactive).

As for `C=CCN1CC[C@]23CCCC[C@H]2[C@H]1Cc1ccc(O)cc13`, the “activity change, negative = cytotoxicity” value is -37.9% (inactive).

On to `Cc1c(Cl)c(=O)oc2cc(OP(=O)(OCCCl)OCCCl)ccc12`, for which the result was inactive.

The next assay can be described thus: Primary qHTS for inhibitors of MERS-S pseudo-typed particle cell entry (AID 1479149). Further: nearly all actives have a fitted effect of over 60% in size. As to conditions: MERS-S pseudotyped particle entry, luciferase; series mostly up to 57.1 µM; activity change, negative = inhibition: at the top concentration.
Take `Nc1ccccc1C(=O)OCC(O)CO` (centres undefined): the result was inactive.

Take `CCOC(=O)C1(c2ccccc2)CCN(CCc2ccc(N)cc2)CC1`: the “activity change, negative = inhibition” value was -23.3% (inactive).

With `COc1ccc(CN2CCNCC2)c(OC)c1OC`, the “activity change, negative = inhibition” value was 3.3% (inactive).

In the case of `CC1COC2(c3ccccc3Cl)c3cc(Cl)ccc3NC(=O)CN12` (centres undefined), the outcome was inactive.

In the case of `Cc1ccc([N+](=O)[O-])[c]2c1[O][Hg]2`, the Potency is 2820 nM (active).

`O=C(N[C@H]1N=C(c2ccccc2F)c2cccc3c2N(CC3)C1=O)c1cc2ccccc2[nH]1`: the result was inactive.

On to `CN(C)C(=S)SSC(=S)N(C)C`, for which the “activity change, negative = inhibition” value was -94.7% (inactive).

With `COP(=S)(OC)Oc1ccc(S(N)(=O)=O)cc1`, the result was inactive.

For the molecule `Cc1nnc2n1-c1sc(CCC(=O)N3CCOCC3)cc1C(c1ccccc1Cl)=NC2`, the “activity change, negative = inhibition” value is -36.2% (inactive).

Turning to `CC(Cc1ccccc1)NCCCCl` (centres undefined), the “activity change, negative = inhibition” value was 1.29% (inactive).

Turning to `CCCC[N+]1(C)[C@@H]2CC(OC(=O)[C@H](CO)c3ccccc3)C[C@H]1[C@@H]1O[C@@H]12` (some centres undefined), the “activity change, negative = inhibition” value is -3.91% (inactive).

On to `Cc1c(Cl)c(=O)oc2cc(OP(=O)(OCCCl)OCCCl)ccc12`, for which the molecule was classed as inactive.
